# U2OS ROS induce: raises reactive oxygen species in U2OS cancer cells; AID 624156; ROS induction (% of piperlongumine), % at 10 µM; U2OS ROS induction, H2DCF-DA fluorescence; actives 2% (n = 46,000); in the data active means ROS induction above about 79%, passing the limit was not always enough; inconclusive means no clear call, values can overlap the other calls;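 further: 0% = DMSO vehicle median and 100% = reference compound median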
# YB-1 expression: YB-1 expression inhibition; U2OS, qRT-PCR YB-1 vs CDIP delta delta Cp, 16 h; active compounds read high; zero = DMSO, each unit about twofold; actives 0.37% (n = 30,000); AID 434959; delta delta Cp (YB-1 minus CDIP) (concentration not given with the values);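 active means delta delta Cp rounded down to an integer at or above 3, about 3 SD of DMSO wells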;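 further: higher means less YB-1 transcript or more CDIP transcript relative to DMSO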
# * = called active by the depositor; ? = inconclusive; nt = not tested or not shown. Only some compounds are listed: those with a hit (about 2.1% of all), similar ones and a draw of the others.
SMILES,U2OS ROS induce,YB-1 expression
O=C(NCCc1ccccc1)c1ccc2nc(-c3cccs3)c(-c3cccs3)nc2c1,50.3,nt
Cc1nc2n(Cc3ccccc3)c3ccccc3n2c1C(=S)Nc1ccccc1,19.8,nt
O=C(O)CCC(=O)c1ccc2c(c1)OCCCO2,9.7,0.0902
COc1ccc2c(c1OC)C(=O)N1c3ccccc3N=C(c3ccc(Br)cc3)CC21 (stereo unspecified),56.9,9.64*
C[C@H](CO)N1C[C@H](C)[C@@H](CN(C)C(=O)Nc2ccc(C(F)(F)F)cc2)Oc2ccc(NC(=O)NC3CCCCC3)cc2C1=O,36.3,0.0648
COC(=O)C1c2c(oc3cc(CO)cc(O)c3c2=O)C=CC1O (stereo unspecified),137.0*,0.372
COc1ccc(-c2cc(C(F)(F)F)n3ncc(C(=O)NCc4nc5ccccc5[nH]4)c3n2)cc1OC,151.0*,nt
COc1ccc(NC(=O)Nc2cccc3c2O[C@@H](CN(C)S(C)(=O)=O)[C@H](C)CN([C@@H](C)CO)C3=O)cc1,111.5*,0.737
c1coc(CCC2=NCCn3cccc32)c1,-10.9,nt
Cc1cccc(C2Sc3ccccc3N=C3c4ccccc4C(=O)C32)c1 (stereo unspecified),105.5*,0.0848
Cc1nc(C(=O)/C=C/N(C)C)cs1,-9.0,nt
Cc1noc(C)c1NC(=O)Nc1cccc2c1O[C@@H](CN(C)S(C)(=O)=O)[C@H](C)CN([C@H](C)CO)C2=O,100.3*,0.0697
C[C@H]1CN([C@@H](C)CO)C(=O)Cc2cc(NC(=O)C3CCCCC3)ccc2O[C@H]1CN(C)CC1CCCCC1,12.2,-0.457
C=CCNC(=O)[C@H]1[C@@H]2C(=O)O[C@@H](c3ccccc3)[C@@H](c3ccccc3)N2[C@@H](c2ccc(OCCO)cc2)[C@]12C(=O)N(C(=O)OCCOC)c1ccc(C#CCC(C(=O)OC)C(=O)OC)cc12,156.5*,0.338
COC(=O)c1cccc2oc3cc(CO)cc(O)c3c(=O)c12,-1.6,2.06
CC(C)NC(=O)N(C)C[C@@H]1Oc2ccc(NC(=O)Nc3ccccc3)cc2CC(=O)N([C@H](C)CO)C[C@H]1C,2.4,-0.00337
COc1ccc(C(=O)CSc2nc(-c3cccc(C)c3)ns2)cc1,1.7,nt
COc1ccc(NC(=O)Nc2cccc3c2O[C@H](CN(C)S(C)(=O)=O)[C@H](C)CN([C@@H](C)CO)C3=O)cc1,-6.5,-0.311
Cc1cc(C)nc(/N=C2\NC(=O)CC(C(=O)O)N2c2ccc(F)c(Cl)c2)n1 (stereo unspecified),1.7,nt
CC(=O)Oc1ccc2occ(C(=O)CCN(C)C)c2c1,98.4*,-0.121
Cc1nc2nc(SCC(=O)Nc3ccccc3C(F)(F)F)nn2c(C)c1Cc1ccccc1,4.9,nt
C[C@H](CO)N1C[C@H](C)[C@H](CN(C)Cc2ccc(Cl)c(Cl)c2)Oc2ccc(NS(=O)(=O)c3cn(C)cn3)cc2CC1=O,17.1,13*
Cc1ccc(S(=O)(=O)Nc2cccc3c2O[C@@H](CN(C)C(=O)Nc2ccc(C(F)(F)F)cc2)[C@@H](C)CN([C@H](C)CO)C3=O)cc1,8.5,-0.209
COCCOC(=O)N1C(=O)[C@@]2(c3cc(C#CC4=CCCCC4)ccc31)[C@H](c1ccc(OCCO)cc1)N1[C@H](c3ccccc3)[C@H](c3ccccc3)OC(=O)[C@H]1[C@@H]2C(=O)N1CCc2cc(OC)c(OC)cc2C1,38.6,-0.021
C[C@H]1CN([C@@H](C)CO)C(=O)Cc2cc(NC(=O)Nc3ccccc3)ccc2O[C@@H]1CN(C)CC1CCCCC1,2.2,0.286
SMILES,U2OS ROS induce,YB-1 expression
Cc1ccc2c(c1)c1nnc(SCCN3CCOCC3)nc1n2Cc1ccccc1,113.3*,nt
CC1CCN(c2c(S(=O)(=O)c3ccccc3)cnc3ccccc23)CC1,-17.9,nt
C[C@@H]1CN([C@H](C)CO)C(=O)c2cccc(NC(=O)Nc3ccc(F)cc3)c2O[C@H]1CN(C)S(C)(=O)=O,18.3,0.183
O=C(NCC(O)CO)[C@]1(CCS(=O)(=O)c2ccccc2)N=C(c2ccc(OCCCO)cc2)O[C@@H]1c1ccccc1 (stereo partly specified),24.0,0.548
C/C=C/[C@H](CCn1cc([C@H](O)c2ccccc2)nn1)[Si](C)(C)c1ccc(OC)cc1,109.7*,0.0281
C[C@@H]1CCCCO[C@@H](CN(C)C(=O)CCCN(C)C)[C@@H](C)CN([C@H](C)CO)C(=O)c2cc(NS(=O)(=O)c3ccc(F)cc3)ccc2O1,7.8,-0.125
Cc1ccc(C)c(NC(=O)Cn2cccc2)c1,33.0,nt
C[C@H]1CN([C@@H](C)CO)C(=O)c2cccc(NC(=O)c3nc4ccccc4s3)c2O[C@H]1CN(C)Cc1ccc(Oc2ccccc2)cc1,94.6*,-0.153
C/C=C/[C@@H](CCn1cc([C@H](O)c2ccccc2)nn1)[Si](C)(C)c1ccc(OC)cc1,3.2,0.144
Cc1ccc(Cn2nnc3c(=O)n(CC(N)=O)cnc32)cc1,4.3,nt
CCN1CCN(C(=O)C2CCN(S(=O)(=O)c3ccc4c(c3)nc(C)n4C3CCCC3)CC2)CC1,-17.7,nt
CN1C(=O)/C(=C\c2cn(CC(=O)N3CCOCC3)c3ccccc23)C(=O)NC1=S,3.0,nt
CSc1ccccc1NC(=O)c1cnn2c(C(F)(F)F)cc(-c3ccco3)nc12,170.5*,-0.715
COc1ccc(NC(=O)N(C)C[C@@H]2Oc3ccc(NC(=O)c4ccncc4)cc3CC(=O)N([C@H](C)CO)C[C@H]2C)cc1,93.7*,-0.0798
CCOC(=O)c1cnc2c(ccc3ccccc32)c1NCCOC(=O)c1cccnc1,247.9*,nt
CC1CCN(S(=O)(=O)c2ccc3c(c2)OCC(=O)N3)CC1,10.1,nt
Cc1noc(C)c1NC(=O)N(C)C[C@H]1Oc2ccc(NC(=O)Nc3ccc(F)cc3)cc2C(=O)N([C@H](C)CO)C[C@@H]1C,81.6*,0.235
C=CCN1C(=O)C(CC(=O)Nc2ccccc2)SC1=Nc1ccc(O)cc1 (stereo unspecified),2.4,nt
Cc1nn(C)c(C)c1CNC(=O)c1ccc(N2CCOCC2)nc1,-3.0,nt
Cc1ccc(S(=O)(=O)N(C)C[C@H]2Oc3ccc(NC(=O)NC4CCCCC4)cc3CC(=O)N([C@H](C)CO)C[C@H]2C)cc1,-6.0,-0.0233
CN1C2CC[C@H]1CC(OC(=O)C(O)c1ccccc1)C2 (stereo partly specified),-6.9,0.323
CC(C)NC(=O)Nc1ccc2c(c1)CC(=O)N([C@@H](C)CO)C[C@H](C)[C@H](CN(C)C(=O)Nc1ccccc1)O2,79.2*,-0.272
C[C@H](CO)N1C[C@H](C)[C@H](CN(C)Cc2ccc(-c3ccccc3)cc2)Oc2c(NC(=O)c3ccncc3)cccc2C1=O,63.1,-0.218

# High-throughput results as filed in PubChem.
